Source: PubChem (Sanford-Burnham Center for Chemical Genomics)
VHR inh color = VHR1 phosphatase inhibitors, primary screen, biochemical, colorimetric, HTS; Dual specificity protein phosphatase 3 (Homo sapiens), P51452; recombinant VHR phosphatase, colorimetric substrate read-out; inhibition, % at 20 µM; actives 0.7% (n = 50,000); in the data active means inhibition above about 60%
Target sequence (P51452 whole entry, looked up): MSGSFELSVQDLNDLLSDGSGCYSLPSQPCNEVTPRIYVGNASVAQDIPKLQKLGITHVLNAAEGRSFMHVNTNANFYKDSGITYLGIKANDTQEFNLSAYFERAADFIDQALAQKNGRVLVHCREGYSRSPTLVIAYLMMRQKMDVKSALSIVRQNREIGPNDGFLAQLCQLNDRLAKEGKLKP
Of the large screens only hits and unclear results are named; the others gave an inactive call. This excerpt belongs to a sample that is enriched for hits.

O=C1c2cccc3c4ccccc4n(c23)C(=O)C1(O)O	VHR inh color 90.4
CCOc1cc(C=C2C(=O)NC(=O)NC2=O)ccc1OCCOc1ccc(C(C)(C)C)cc1	none
COc1cccc2c1NC(c1ccccc1Cl)C1CC=CC21 (stereo unspecified)	none
COc1ccccc1NC(=O)c1ccc(CN(c2ccccc2)S(C)(=O)=O)cc1	none
CC1=NN(c2cccc(C(F)(F)F)c2)C(=O)/C1=C/c1cccs1	none
CCOC(=O)C1=NNC(C(=O)c2ccccc2)C1c1ccc(OC)cc1 (stereo unspecified)	none
CCOc1ccccc1-n1c(O)c(C=C2C=CC=N2)c(=O)[nH]c1=O	none
CC(C)C1=NN2C(=N)/C(=C/c3cc(Cl)ccc3OCc3ccccc3)C(=O)N=C2S1	none
O=C1c2ccccc2C(=O)N1CC(O)Cn1c2ccccc2c2ccccc21 (stereo unspecified)	none
Cc1cccc(NC(=O)C2C3C=CC(C4CC34)C2C(=O)O)c1C (stereo unspecified)	VHR inh color 100.3
CCc1ccc(-n2c(C)cc(/C=C3/NC(=O)NC3=O)c2C)cc1	none
N#Cc1c(-c2ccc(F)cc2)c(C#N)c2nc3ccccc3n2c1N	none
O=C1NC(=O)/C(=C\c2ccc(-c3cccc([N+](=O)[O-])c3)o2)S1	none
CCOC(=O)c1c(NC(=O)c2cc3n(n2)C(C(F)(F)F)CC(c2ccco2)N3)sc(C)c1C (stereo unspecified)	none
CC1=CC(=O)C=C/C1=N\S(=O)(=O)c1ccc(C)cc1	none
CCOc1ccc(C(=O)Nc2cccc(C(F)(F)F)c2)cc1Cl	none
O=C(Nc1ccccc1)Nc1nccs1	none
COc1cc([N+](=O)[O-])ccc1NC(=O)c1cc(-c2ccccc2)nc2ccccc12	none
COc1ccc2c(c1)C1C=CCC1C(C(=O)O)N2 (stereo unspecified)	none
O=C1NC(=O)N(c2cccc(Br)c2)C(=O)/C1=C/c1ccc(-c2ccc(C(=O)O)cc2)o1	VHR inh color 100
CCC(CC)NCc1c[nH]c2ccccc12	none
Cc1c(C(=O)NCCO)c(-c2ccccc2)nn1-c1ccccc1	none
COc1ccc(S(=O)(=O)/N=C2C=C/C(=N\S(=O)(=O)c3ccc(OC)cc3)C=C/2Cl)cc1	none
CCOC(=O)C1=C(C)NC(=O)NC1c1ccc(N2CCOCC2)cc1 (stereo unspecified)	none
Cc1cc(C)c2nc3s/c(=C\c4ccccc4)c(=O)n3c2c1	none
COc1ccc(N2C(=O)NC(=O)/C(=C/c3ccc(-c4cccc(Cl)c4)o3)C2=O)cc1	none
Cc1cc(C)nc(NS(=O)(=O)c2ccc(Nc3nc(-c4sc(N)nc4C)cs3)cc2)n1	VHR inh color 67
CNC(=O)/C(=C\c1ccc(Cl)cc1)NC(=O)c1ccccc1	none
Brc1ccc(OCCOc2cccc(/C=N/n3cnnc3)c2)cc1	none
Oc1c(Br)cc2oc3c(c2c1/C=N/n1cnnc1)CCCC3	none
c1ccc(Nc2nc(-c3ccccc3)[n+](-c3ccccc3)s2)cc1	VHR inh color 96.7
O=C(NCc1cccs1)c1sc2cc(F)ccc2c1Cl	none
COc1ccc2[nH]c3c(c2c1)CCCC3=O	none
COC(=O)c1c(-c2ccc(Cl)cc2)csc1NC(=O)C1CC=CCC1C(=O)O (stereo unspecified)	none
c1ccc2c(CNC34CC5CC(CC(C5)C3)C4)c[nH]c2c1	VHR inh color active
COc1ccc2c(c1)C(=O)N(c1ccc(C)cc1C)C(=O)/C2=C/N1CCOCC1	none
CC1CN(Cc2ccccn2)CCC1=O (stereo unspecified)	VHR inh color 111
CCOc1ccc(N(CC(=O)N2CCOCC2)S(=O)(=O)c2ccc(Br)cc2)cc1	none
CCOc1cc(/C=C2\C(=O)NN(c3ccccc3)C2=O)cc(Cl)c1O	none
COc1ccccc1CN1CCN(Cc2ccccn2)CC1	none
CC1=C(C(=O)OCCc2ccccc2)C(c2ccccc2Cl)CC(=O)N1 (stereo unspecified)	none
CCOc1ccc(C(=O)Nc2cc(C(F)(F)F)ccc2Cl)cc1Br	none
CCOc1cc(/C=N/n2cnnc2)ccc1OCCOc1cccc(C)c1	none
CCCOc1cccc(C(=O)Nc2cccc(C(=O)Nc3ccccc3C(=O)O)c2)c1	none
O=C(Nc1ccccc1O)c1cc(Cl)ccc1Cl	none
Cc1nc(N)sc1-c1csc(Nc2ccccn2)n1	none
Cc1ccc(NC2=C(Cl)C(=O)N(c3ccccc3Cl)C2=O)c(C)c1	none
CN1C(=O)NC(=O)/C(=C/c2ccc(I)o2)C1=O	none
O=C(Nc1cc(F)c(F)cc1Cl)OCc1cccc([N+](=O)[O-])c1	none
CCOc1ccc(N2C(=O)CC(N3CCCCC3)C2=O)cc1 (stereo unspecified)	VHR inh color 102.2
CCOc1cc(/C=N/NC(=O)c2ccccn2)cc([N+](=O)[O-])c1O	none
Fc1ccccc1OCCOCCOc1ncnc2ccccc12	none
CC(=O)Nc1ccc2c(c1)C1C=CCC1C(C(=O)O)N2 (stereo unspecified)	none
O=C(Nc1ccccc1)Nc1nc(C(c2ccccc2)c2ccccc2)cs1	VHR inh color 88
Cc1ccccc1OC(=O)COc1ccc(Cl)cc1Cl	VHR inh color 116
O=C1/C(=C\c2ccc(-c3ccc([N+](=O)[O-])cc3)o2)SC(=S)N1c1ccc(O)cc1	none
Fc1ccccc1-n1nnnc1SCc1cc2c(cc1Cl)OCO2	VHR inh color 114
C=CCOc1ccc(/C=C2/C(=O)NC(=S)N(CC=C)C2=O)cc1OCC	none
O=C1NC(=S)/C(=C\c2ccc(-c3ccc([N+](=O)[O-])cc3)o2)S1	VHR inh color 99.5
CC1=NN(c2ccc(C)c(Cl)c2)C(=O)C1	none
O=C1C(Cl)=C/C(=N\S(=O)(=O)c2ccc(Cl)cc2)C(Cl)=C1Cl	VHR inh color 96
O=C(Nc1ccccc1)Nc1nnc(C(c2ccccc2)c2ccccc2)s1	none
O=C(Oc1ccc([N+](=O)[O-])cc1)c1cc(S(=O)(=O)N2CCOCC2)ccc1Cl	none
Clc1ccc(CSc2nnnn2-c2ccccc2)cc1	none
Cc1ccc(N=C2NC(=O)/C(=C/c3ccc(F)cc3)S2)cc1Cl	none
Cc1cc(/C=C2/NC(=O)NC2=O)c(-c2ccccc2)n1-c1ccccc1	none
Cn1c(O)c(/C=C2/C=CC=N2)c(=O)n(-c2ccccc2)c1=S	VHR inh color 69.1
C=CCN1C(=O)/C(=C\c2ccc(OCc3ccc(F)cc3)c(OCC)c2)C(=O)NC1=S	VHR inh color 74.8
CN(C)NC(=O)C1CCC(C)(C(=O)O)C1(C)C (stereo unspecified)	none
CO/C(=N\S(=O)(=O)c1ccc(Cl)cc1)c1ccccc1	none
O=C1NC(=O)/C(=C\c2cccc(Cl)c2)S1	none
CCOc1cc(/C=N/n2cnnc2)ccc1OS(=O)(=O)c1ccccc1	none
COc1ccc(N2C(=O)/C(=C/c3cc(C)n(-c4ccccc4)c3C)C(=O)NC2=S)cc1	none
Cc1ccccc1OCC(=O)Nc1ccc(Cl)cc1Cl	none
O=C(Cc1nnc(NC(=O)Nc2cccc(Cl)c2)s1)Nc1ccccc1	none
COc1ccc(-c2nc(-c3ccc(C)cc3)no2)cc1	none
Cc1ccc(OCCOCCOc2ccc(/C=C3/SC(=S)N(C)C3=O)cc2)cc1	none
NS(=O)(=O)c1ccc(CCNC2CC(=O)N(c3ccc(Cl)cc3)C2=O)cc1 (stereo unspecified)	none
COc1ccccc1NC(=O)c1c(N)sc2c1CCC2	none
COc1cccc(OCCOc2ccc(/C=N/n3cnnc3)cc2OC)c1	VHR inh color 116
O=C1NN(c2ccccc2)C(=O)/C1=C/c1ccc(-c2ccccc2)o1	VHR inh color 111
